Screening results: PubChem, The Scripps Research Institute Molecular Screening Center
SRC3 TRFRET art = TR-FRET detection interference compounds, artefact control for PPARgamma SRC-3 recruitment agonists, biochemical, TR-FRET ratio. TR-FRET ratio at 8 µM. 0.39% of 99,000 active. TR-FRET artefact counter-screen, PPARgamma/SRC-3 format; active compounds read high. AID 1048, 2008
SRC1 TRFRET art = TR-FRET detection interference compounds, primary screen, artefact control for PPARgamma SRC-1 recruitment agonists, biochemical, TR-FRET emission ratio; 0.34% of 99,000 active; TR-FRET detection artefact counter-screen; active compounds read high; AID 1051, 2008; TR-FRET ratio at 8 µM; in the data active means TR-FRET ratio above about 2300
PPARg SRC-2 ag = agonists of PPARg-SRC-2 recruitment, primary screen, biochemical, HTS | 0.34% of 200,000 active | PPARgamma LBD-SRC-2 recruitment | Peroxisome proliferator-activated receptor gamma (Homo sapiens), P37231 | activation, % at 8 µM; in the data active means activation above about 22%
PPARg SRC1 recr = PPARgamma agonists recruiting SRC-1 coactivator, primary screen, biochemical | Peroxisome proliferator-activated receptor gamma (Homo sapiens), P37231 | PPARgamma-SRC-1 coactivator recruitment biochemical assay | activation, % at 8 µM | 0.41% of 200,000 active | AID 631, 2007; in the data active means activation above about 19%
TR-FRET SRC-2 ct = TR-FRET signal artefacts, primary screen, artefact control for PPARgamma SRC-2 agonist project, biochemical; TR-FRET artefact counter-screen; active compounds read high; TR-FRET ratio at 8 µM; 0.4% of 200,000 active; AID 1049, 2008
PPARg SRC3 recr = PPARgamma agonists recruiting SRC-3 coactivator, primary screen, biochemical; biochemical PPARgamma/SRC-3 coactivator recruitment assay; activation, % at 8 µM; 0.26% of 200,000 active; AID 731, 2007; in the data active means activation above about 23%
PPARg SRC2 conf = agonists of PPARgamma SRC-2 coactivator recruitment, confirmation, biochemical, HTS. AID 1297, 2008. shares compounds with PPARg SRC3 recr. biochemical SRC-2 recruitment by PPARgamma. activation, % at 8 µM. 52% of 790 active; in the data active means activation above about 22%
PPARg SRC1 ag = PPARgamma agonists recruiting SRC-1 coactivator, confirmation, biochemical; shares compounds with PPARg SRC3 recr; PPARgamma–SRC-1 coactivator recruitment biochemical assay; activation, % at 8 µM; 43% of 790 active; AID 1300, 2008; in the data active means activation above about 20%
PPARg SRC3 ag = PPARgamma-driven SRC-3 coactivator recruitment agonists, confirmation, biochemical; shares compounds with PPARg SRC3 recr; biochemical PPARgamma-SRC-3 coactivator recruitment, agonist mode; activation, % at 8 µM; 29% of 790 active; in the data active means activation above about 24%
Hits are given with their value; i = inactive; nt = not tested or not shown. Hits are enriched below; roughly 0.9% of the tested compounds scored in any of these assays. Unless noted, no stated cut-off is given here; in the data, active means TR-FRET ratio above about 2000; inactive means the rest.

SMILES	SRC3 TRFRET art	SRC1 TRFRET art	PPARg SRC-2 ag	PPARg SRC1 recr	TR-FRET SRC-2 ct	PPARg SRC3 recr	PPARg SRC2 conf	PPARg SRC1 ag	PPARg SRC3 ag
C=CCSC1=Nc2sccc2C2=NC(=O)CN12	nt	nt	23.1	i	i	i	i	i	i
O=C(Nc1ccc2oc(-c3ccncc3)nc2c1)c1ccccc1F	nt	nt	46.8	48.8	i	39.5	i	i	i
CCn1c(=O)cc(SCC(=O)Nc2ccc3c(c2)OCCO3)c2ccccc21	nt	nt	84.9	68.6	3434	92.3	65.0	45.7	43.4
COc1ccc(OCC(=O)Nc2cccc(NC(=O)COc3ccc(OC)cc3)n2)cc1	nt	nt	i	i	i	i	nt	nt	nt
Cc1cc(C)n(CCc2nc(-c3ccc(-c4ccccc4)cc3)cs2)n1	i	i	i	i	i	i	nt	nt	nt
CCOC(=O)c1c(OCC)[nH]c2c1cc(O)c1ccccc12	nt	nt	i	19	i	i	i	i	i
CSc1cnn(Cc2ccccc2)c(=O)c1SCc1ccccc1	i	2367	29.7	i	i	24.4	84.6	61.4	56.9
COc1ccc(/C=C2\N=C(SC)N(c3ccccc3OC)C2=O)cc1	i	i	i	i	i	i	nt	nt	nt
COc1cc(NC(C)=O)ccc1-c1cc2ccccc2oc1=O	i	i	i	i	i	i	nt	nt	nt
O=[N+]([O-])c1cc(-c2ccc(/C=N/c3nc4ccccn4c3-c3ccco3)o2)ccc1Cl	nt	nt	i	i	i	27.0	i	i	i
Cn1c(=O)cc(SCC(=O)NCCCN2CCOCC2)c2ccccc21	nt	nt	27.8	30.1	2011	46.0	i	i	i
O=S(=O)(Cc1cc(NCc2ccccc2)nc(-c2ccccn2)n1)c1ccccc1	i	i	i	i	i	i	nt	nt	nt
Brc1cc(Br)c2nc(-c3ccc(N4CCOCC4)cc3)ccc2c1	nt	nt	22.4	24.6	2276	34.6	24.0	i	i
CN(C)/C=C/c1oc2ccc(O)cc2c1[N+](=O)[O-]	i	i	24.0	i	i	i	i	i	i
CN(CC(=O)NCc1ccccc1)S(=O)(=O)c1cnc[nH]1	nt	nt	i	i	i	i	nt	nt	nt
Cn1c(=O)cc(SCC(=O)N2CCN(Cc3ccc4c(c3)OCO4)CC2)c2ccccc21	nt	nt	33.0	49.5	2161	72.0	25.0	i	i
Cn1c(C(=O)OCC(=O)NCc2ccco2)cc2sccc21	nt	nt	i	i	i	i	nt	nt	nt
Cn1c(=O)cc(SCC(=O)Nc2cccnc2)c2ccccc21	nt	nt	62	66	3288	93	28	i	i
NNc1nc2cccnc2n(CCNc2ncc(C(F)(F)F)cc2Cl)c1=O	i	i	i	i	i	i	nt	nt	nt
COc1cccc(C(=O)N=c2sc3cc(S(C)(=O)=O)ccc3n2C)c1	i	i	i	26.8	i	i	i	i	i
CCCOc1ccc(C(=O)CCN2CCN(C(=O)OCC)CC2)cc1	i	i	i	i	i	i	nt	nt	nt
[O-][N+]1=c2ccc(Nc3ccccc3)cc2=NC12CCCCC2	nt	nt	i	23.7	i	27.6	21.9	i	i
O=C(CCCCCn1c(=S)[nH]c2cc3c(cc2c1=O)OCO3)N1CCN(C(=O)c2ccco2)CC1	nt	nt	31.7	i	i	25.7	i	i	i
